Several values for one entry are separate records, joined by “and”; a condition that tells them apart may be missing. Equal entries are not always repeated. The campaign covered roughly 5,500 compounds. About 2,000 (36%) were called active. Not shown: some 18% with an inconclusive outcome. No stated cut-off is given here; in the data, active means normalized growth mostly below about 0.91 (no sharp cut-off); inconclusive means no clear call, values can overlap the other calls; inactive means mostly above about 0.92. This is one part of the list.
Test: chemical genetic growth profiling, strain panel (AID 1159580);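 further: tested at 20 µM; growth read once vehicle control cultures reached saturation at 30 °C; 1 = growth at the plate median or of vehicle wells; lower values mean less growth of the strain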
Conditions: S. cerevisiae deletion strains, growth OD

Measured: normalized growth

CC(=O)Oc1ccc2c(c1C(C)C)CCC1C(C)(C)CCC[C@]21C (stereo not given in full)
inactive: locus YAL013W, strain DEP1, active compounds read low 1.02 | locus YAL021C, strain ccr4, active compounds read low 0.996 | locus YAL026C, strain drs2, active compounds read low 1.03 | locus YAL030W, strain snc1, active compounds read low 1.01 | locus YBL061C, strain skt5, active compounds read low 1.03 | locus YBR009C, strain hhf1, active compounds read low 1.02 | locus YBR021W, strain FUR4, active compounds read low 1.01 | locus YBR023C, strain chs3, active compounds read low 1.03 | locus YBR171W, strain sec66, active compounds read low 1.03 | locus YBR229C, strain ROT2, active compounds read low 1.02 | locus YBR231C, strain swc5, active compounds read low 1.03 | locus YBR279W, strain paf1, active compounds read low 1.02 | locus YCL011C, strain gbp2, active compounds read low 1.02 | locus YCL016C, strain dcc1, active compounds read low 1.02 | locus YCL029C, strain bik1, active compounds read low 0.997 | locus YCL061C, strain MRC1, active compounds read low 1.01 | locus YCL069W, strain vba3, active compounds read low 1.01 | locus YCR088W, strain abp1, active compounds read low 1.02 | locus YDL005C, strain med2, active compounds read low 1.02 | locus YDL035C, strain GPR1, active compounds read low 1.03 | locus YDL040C, strain nat1, active compounds read low 1 | locus YDL074C, strain BRE1, active compounds read low 1.05 | locus YDL101C, strain DUN1, active compounds read low 1.03 | locus YDL134C, strain PPH21, active compounds read low 1.02 | locus YDL185W, strain tfp1, active compounds read low 1 | locus YDL192W, strain arf1, active compounds read low 1.01 | locus YDR001C, strain nth1, active compounds read low 1.02 | locus YDR069C, strain doa4, active compounds read low 1.02 | locus YDR101C, strain arx1, active compounds read low 0.995 | locus YDR137W, strain rgp1, active compounds read low 1.01 | locus YDR150W, strain NUM1, active compounds read low 0.995 | locus YDR159W, strain sac3, active compounds read low 1.06 | locus YDR162C, strain NBP2, active compounds read low 1.02 | locus YDR195W, strain ref2 1.01 | locus YDR297W, strain sur2, active compounds read low 1.01 | locus YDR318W, strain mcm21, active compounds read low 0.996 | locus YDR334W, strain swr1, active compounds read low 1.02 | locus YDR335W, strain msn5, active compounds read low 1.02 | locus YDR388W, active compounds read low 0.994 | locus YDR392W, strain spt3, active compounds read low 0.997 | locus YDR502C, strain sam2, active compounds read low 1.01 | locus YEL003W, strain gim4, active compounds read low 1.02 | locus YEL037C, strain rad23, active compounds read low 1.01 | locus YEL061C, strain CIN8 (second series), active compounds read low 1.02 | locus YEL061C, strain CIN8, active compounds read low 1.01 | locus YER015W, strain faa2, active compounds read low 1.02 | locus YER016W, strain bim1, active compounds read low 1.02 | locus YER110C, active compounds read low 0.998 | locus YER111C, strain swi4, active compounds read low 1.01 | locus YER155C, strain BEM2 (second series), active compounds read low 1.04 | locus YER155C, strain BEM2, active compounds read low 1.01 | locus YER167W, strain BCK2, active compounds read low 1.01 | locus YFR010W, strain ubp6, active compounds read low 1.04 | locus YGL078C, strain dbp3, active compounds read low 1.01 | locus YGL086W, strain mad1, active compounds read low 0.99 | locus YGL167C, strain pmr1, active compounds read low 1.02 | locus YGL173C, strain kem1, active compounds read low 1.02 | locus YGL227W, strain vid30, active compounds read low 1.02 | locus YGL240W, strain doc1, active compounds read low 1.02 | locus YGL248W, strain PDE1, active compounds read low 1.02 | locus YGL253W, strain hxk2, active compounds read low 1.03 | locus YGR135W, strain pre9, active compounds read low 0.99 | locus YGR252W, strain gcn5, active compounds read low 1.02 | locus YHR013C, strain ard1, active compounds read low 1.04 | locus YHR027C, strain rpn1, active compounds read low 1.02 | locus YHR030C, strain SLT2, active compounds read low 0.969 | locus YHR079C, strain IRE1 (second series), active compounds read low 0.985 | locus YHR079C, strain IRE1, active compounds read low 0.973 | locus YHR094C, strain hxt1, active compounds read low 1 | locus YHR129C, strain ARP1, active compounds read low 1.01 | locus YHR142W, strain chs7, active compounds read low 1.05 | locus YHR200W, strain rpn10, active compounds read low 1 | locus YIL066C, strain RNR3, active compounds read low 1.03 | locus YIL073C, strain SPO22, active compounds read low 1.04 | locus YIL125W, strain kgd1, active compounds read low 1 | locus YIR030C, strain dcg1, active compounds read low 1 | locus YJL092W, strain hpr5, active compounds read low 1.02 | locus YJL095W, strain BCK1 (second series), active compounds read low 1.04 | locus YJL095W, strain BCK1, active compounds read low 1.04 and 0.976 | locus YJL115W, strain asf1, active compounds read low 1.04 | locus YJL129C, strain trk1, active compounds read low 0.995 | locus YJL134W, strain LCB3, active compounds read low 1.01 | locus YJL154C, strain vps35, active compounds read low 1.01 | locus YJL164C, strain tpk1, active compounds read low 1 | locus YJL166W, strain qcr8, active compounds read low 1.03 | locus YJL168C, strain set2, active compounds read low 0.996 | locus YJL187C, strain SWE1 (second series), active compounds read low 1.02 | locus YJL187C, strain SWE1, active compounds read low 1.01 | locus YJR043C, strain POL32, active compounds read low 1.03 | locus YJR066W, strain TOR1, active compounds read low 0.918 | locus YKL009W, strain mrt4, active compounds read low 1.01 | locus YKL068W, active compounds read low 0.997 | locus YKL085W, strain MDH1 (second series), active compounds read low 1.01 | locus YKL085W, strain MDH1, active compounds read low 1.01 | locus YKL160W, strain elf1, active compounds read low 1.01 | locus YKR001C, strain vps1, active compounds read low 1.01 | locus YKR026C, strain gcn3, active compounds read low 1.03 | locus YKR091W, strain srl3, active compounds read low 1.01 | locus YLL001W, strain dnm1, active compounds read low 1 | locus YLL026W, active compounds read low 1.02 | locus YLL041C, strain sdh2, active compounds read low 1.02 | locus YLR027C, strain aat2, active compounds read low 1.02 | locus YLR039C, strain RIC1, active compounds read low 1.02 | locus YLR058C, strain SHM2, active compounds read low 1.02 | locus YLR102C, strain apc9, active compounds read low 0.999 | locus YLR113W, strain HOG1, active compounds read low 1 | locus YLR221C, strain rsa3, active compounds read low 1.02 | locus YLR258W, strain gsy2, active compounds read low 1.01 | locus YLR262C, strain YPT6 (second series), active compounds read low 1.01 | locus YLR262C, strain YPT6, active compounds read low 1.06 | locus YLR268W, strain sec22, active compounds read low 1 | locus YLR320W, strain mms22, active compounds read low 1.04 | locus YLR330W, strain CHS5, active compounds read low 1.01 | locus YLR342W, strain FKS1 (second series), active compounds read low 1.01 | locus YLR342W, strain FKS1, active compounds read low 1.02 | locus YLR357W, strain rsc2, active compounds read low 1.04 | locus YLR370C, strain arc18, active compounds read low 1.02 | locus YLR371W, strain rom2, active compounds read low 0.99 | locus YLR384C, strain iki3, active compounds read low 1.03 | locus YLR418C, strain cdc73, active compounds read low 1 | locus YML016C, strain PPZ1, active compounds read low 1.02 | locus YML032C, strain rad52, active compounds read low 1.01 | locus YML120C, strain ndi1, active compounds read low 1.01 | locus YML124C, strain tub3, active compounds read low 1 | locus YMR058W, strain fet3, active compounds read low 1.03 | locus YMR078C, strain ctf18, active compounds read low 1 | locus YMR125W, strain sto1, active compounds read low 1.03 | locus YMR129W, active compounds read low 1.03 | locus YMR205C, strain PFK2, active compounds read low 0.995 | locus YMR223W, strain ubp8, active compounds read low 1.01 | locus YMR231W, strain pep5, active compounds read low 1.01 | locus YMR263W, strain SAP30, active compounds read low 1.02 | locus YMR307W, strain GAS1, active compounds read low 1.02 | locus YNL067W, strain RPL9B, active compounds read low 1.01 | locus YNL071W, strain lat1, active compounds read low 1.01 | locus YNL128W, strain TEP1, active compounds read low 1.02 | locus YNL153C, strain GIM3, active compounds read low 1.02 | locus YNL183C, strain NPR1, active compounds read low 0.928 | locus YNL209W, strain ssb2, active compounds read low 1.02 | locus YNL233W, strain BNI4, active compounds read low 1.02 | locus YNL248C, strain rpa49, active compounds read low 1.02 | locus YNL250W, strain rad50, active compounds read low 0.992 | locus YNL271C, strain bni1, active compounds read low 0.996 | locus YNL298W, strain CLA4, active compounds read low 1.01 | locus YNL307C, strain MCK1, active compounds read low 1 | locus YNL322C, strain KRE1 (second series), active compounds read low 1.01 | locus YNR049C, strain mso1, active compounds read low 1.04 | locus YNR052C, strain pop2, active compounds read low 0.995 | locus YOL012C, strain htz1 1.05 | locus YOL147C, strain pex11, active compounds read low 0.999 | locus YOR001W, strain rrp6, active compounds read low 1.02 | locus YOR061W, strain CKA2, active compounds read low 1.02 | locus YOR069W, strain VPS5, active compounds read low 1.01 | locus YOR070C, strain gyp1, active compounds read low 1.02 | locus YOR080W, strain dia2, active compounds read low 1.02 | locus YOR083W, strain WHI5, active compounds read low 1.01 | locus YOR106W, strain vam3, active compounds read low 1.02 | locus YOR136W, strain idh2, active compounds read low 0.99 | locus YOR144C, strain elg1, active compounds read low 0.996 | locus YOR184W, strain ser1, active compounds read low 0.996 | locus YOR231W, strain MKK1, active compounds read low 0.97 | locus YOR265W, strain rbl2, active compounds read low 1.04 | locus YOR270C, strain vph1, active compounds read low 1.01 | locus YOR290C, strain snf2, active compounds read low 1 | locus YOR316C, strain cot1, active compounds read low 0.998 | locus YPL051W, strain arl3, active compounds read low 1.02 | locus YPL078C, strain atp4, active compounds read low 1 | locus YPL106C, strain sse1, active compounds read low 1.02 | locus YPL240C, strain hsp82, active compounds read low 1.02 | locus YPL256C, strain CLN2, active compounds read low 0.966 | locus YPR119W, strain clb2, active compounds read low 0.992 | locus YPR141C, strain kar3, active compounds read low 1 | locus YPR163C, strain tif3, active compounds read low 0.996 | locus YPR167C, strain met16, active compounds read low 0.995 | strain wtn01, active compounds read low 1

Reference: PubChem BioAssay AID1159580 (chemical genetic matrix, 2015)
